# Legend:
# Assay in all cases: PBM binding z-score (relative to random genomic background probes); higher = stronger binding; sequences stand for … in GC…GCGATTGACAGCGTAGAATGAAGG
# [1] = tested on: FXR:RXRa (NR concentration 270 nM, RXRa partner concentration 90 nM)
# Summary of the method: (§1)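 Random background probes are the reference for binding z-scores. These scores derive from regression-normalized fluorescence on custom Agilent 4×180K protein-binding microarrays incubated 1 h with ligand-free nuclear receptor dimers. Binding was detected with antibodies against each partner (one per run).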
# [2] = tested on: LXRa:RXRa (NR concentration 270 nM, RXRa partner concentration 90 nM)
# Summary of the method: as §1
# [3] = tested on: LXRa homodimer (NR concentration 270 nM)
# Summary of the method: as §1
# [4] = tested on: LXRb:RXRa (NR concentration 270 nM, RXRa partner concentration 90 nM)
# Summary of the method: as §1
# [5] = tested on: LXRb homodimer (NR concentration 270 nM)
# Summary of the method: as §1
# [6] = tested on: PPARa:RXRa (NR concentration 270 nM, RXRa partner concentration 90 nM)
# Summary of the method: as §1
# [7] = tested on: PPARg:RXRa (NR concentration 180 nM, RXRa partner concentration 90 nM)
# Summary of the method: as §1
# [8] = tested on: PPARg:RXRa 270nM:90nM, anti-RXR (NR concentration 270 nM, RXRa partner concentration 90 nM)
# Summary of the method: as §1
# [9] = tested on: PPARg:RXRa 30nM:10nM, anti-RXR (NR concentration 30 nM, RXRa partner concentration 10 nM)
# Summary of the method: as §1
# [10] = tested on: PPARg:RXRa 90nM:30nM, anti-RXR (NR concentration 90 nM, RXRa partner concentration 30 nM)
# Summary of the method: as §1
# [11] = tested on: PPARg:RXRa DBDmut IVT, anti-RXR (DBD mutation: RXRa K156A/R161A, NR concentration 270 nM, RXRa partner concentration 90 nM)
# Summary of the method: as §1
# [12] = tested on: PPARg:RXRa IVT, anti-PPARg (NR concentration 270 nM, RXRa partner concentration 90 nM)
# Summary of the method: as §1
# [13] = tested on: PPARg DBDmut:RXRa IVT, anti-PPARg (DBD mutation: PPARg1 K132A/R137A, NR concentration 270 nM, RXRa partner concentration 90 nM)
# Summary of the method: as §1
# [14] = tested on: PPARg DBDmut IVT, anti-PPARg (DBD mutation: PPARg1 K132A/R137A, NR concentration 270 nM)
# Summary of the method: as §1
# [15] = tested on: PPARg homodimer (NR concentration 180 nM)
# Summary of the method: as §1
# [16] = tested on: PXR:RXRa (NR concentration 270 nM, RXRa partner concentration 90 nM)
# Summary of the method: as §1
# [17] = tested on: PXR homodimer (NR concentration 270 nM)
# Summary of the method: as §1
# [18] = tested on: RARa:RXR (NR concentration 270 nM, RXRa partner concentration 90 nM)
# Summary of the method: as §1
# [19] = tested on: RARa homodimer (NR concentration 270 nM)
# Summary of the method: as §1
# [20] = tested on: RARb:RXRa (NR concentration 270 nM, RXRa partner concentration 90 nM)
# Summary of the method: as §1
Sequence,PBM binding z-score [1],PBM binding z-score [2],PBM binding z-score [3],PBM binding z-score [4],PBM binding z-score [5],PBM binding z-score [6],PBM binding z-score [7],PBM binding z-score [8],PBM binding z-score [9],PBM binding z-score [10],PBM binding z-score [11],PBM binding z-score [12],PBM binding z-score [13],PBM binding z-score [14],PBM binding z-score [15],PBM binding z-score [16],PBM binding z-score [17],PBM binding z-score [18],PBM binding z-score [19],PBM binding z-score [20]
TCTTGTAGATCAACAGGAGGTTAAGAGAGATCGA,-0.193,1.14,-0.121,0.527,-0.544,1.3,0.126,1.38,2.38,1.73,1.53,0.53,0.135,-0.105,-0.206,0.838,-0.445,0.613,-0.275,0.493
ACTAGCAGGCCAAGGTTCACTCAAGATTAGTCCG,0.739,1.16,0.631,1.04,-0.0506,2.89,5.16,6.08,5.04,6.29,1.19,2.08,-0.0687,-0.0109,0.515,1.36,0.191,1.35,0.0605,1.62
TCATATAGGTCATACAGGTGAAAGTCGGCATCTA,6.18,5.45,1.98,4.49,1.72,5.68,7.05,6.57,5.26,6.25,6.93,6.78,2.18,2.34,2.69,3.62,1.06,4.44,2.39,4.2
CCGACTGGGGCAAGCTTACCATAACGCACAGCCA,-0.512,-0.683,-0.49,-0.277,-1.15,0.0607,0.938,0.116,-0.5,-0.274,3.86,2.37,-0.563,-1.13,-0.678,-0.729,-0.611,-0.807,-0.606,0.697
TCTCGGAGAACACGAAAGGTCAGAGCTCGACATC,2.02,3.08,1.46,3,-0.199,3.32,0.977,2.21,2.43,2.25,1.25,1.13,-0.0833,-0.197,1.7,3.39,0.0795,3.89,0.536,3.55
ACTATTAGTTGAGACGAGGGCAACTGATAGGTTG,0.629,-0.0348,0.074,-0.0916,-0.0432,0.621,0.7,0.45,0.365,0.668,0.393,0.643,1.37,1.23,0.253,1.22,0.231,0.44,0.299,1.16
TAGCCTAAGTCATTGGGCCAGTATAGTACGCATC,-0.205,-0.421,-0.659,-0.39,-0.339,-0.181,0.256,-0.24,-0.281,-0.391,-0.775,-0.00957,-0.0162,-1.02,-0.452,-0.441,-0.814,-0.394,-0.564,0.068
CCAAGCAGGCCAATCTGGGTCACTCAAGGCTTGA,0.754,1.79,-0.345,0.979,-1.19,3.45,2.46,2.55,0.227,1.63,4.53,4.91,0.213,-1.24,0.382,1.26,-0.284,1.71,-1.17,1.62
GCCGCTAGGTCAGGTTGGTCAGCTAACGGGTACG,1.23,0.593,-0.167,0.545,-0.194,1.41,0.278,0.955,-0.607,0.0187,2.34,1.64,-0.905,-1.32,0.576,0.356,-0.526,0.716,-0.74,3.27
CGTAAAAGTTCAAGGTAACGTAACAGAAAGCAGC,5.78,5.24,2.41,3.04,1.2,4.35,2.48,3.11,1.09,1.91,0.129,1.62,1.87,1.28,2.19,3.49,1.82,2.92,1.29,4.99
CTCGAAAGCTCGTGCTCAGGTGAGTATACCAAAC,-0.575,-0.866,-0.669,-0.84,-0.65,-0.803,-0.599,-0.812,-0.841,-0.913,-0.844,-0.272,-1.04,-0.415,-0.882,-0.746,-0.669,-0.62,-1.18,-1.07
CGTCCAAGGTCATAGGAGGTCAGTCAAGACAGAT,7.64,7.59,5.22,6.59,0.88,5.87,5.47,5.75,2.45,4.47,3.31,4.37,0.231,0.0229,4.04,6.74,4.16,5.99,1.15,5.37
TCATATAGGTACAAGGTGAAAGTCGGTGTGGTAA,0.883,1.08,0.335,1.18,0.0749,3.3,4.66,5.75,5.85,6.21,3.23,2.75,0.878,0.815,1.21,0.845,0.358,1.25,1.19,1.12
GCTGCTAGGTCAGGTTGGTCAGTTAACGGGTACG,1.25,0.792,0.267,0.719,0.0842,1.6,0.425,0.836,-0.54,-0.0172,2.8,2.15,-1,-0.445,0.781,0.391,0.149,0.719,-0.401,3.21

# — the supplement of paper PMC6555819
